Compounds with a hit are over-represented: about 3.6% of the library has one in this group of screens.
DAT uptake mod: changed hDAT dopamine uptake under cocaine IC80, either direction, primary screen, cocaine antagonist project, cell-based, LLC-PK1 hDAT, [14C]-dopamine uptake, MLSMR; 110,000 compounds, 1.3% hits; AID 449768, 2010; LLC-PK1 hDAT cells, [14C]-dopamine uptake with cocaine IC80; actives deviate in either direction; B-score at 10 µM;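 active means Z score or B-score, a plate-position-corrected score, falls beyond the plate's 99.7% confidence bounds, in either direction; inactive means both scores lie inside the 99.7% bounds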;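 further: scored against the spread of the other compound wells on the same plate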
Target sequence (Q01959 whole entry, looked up): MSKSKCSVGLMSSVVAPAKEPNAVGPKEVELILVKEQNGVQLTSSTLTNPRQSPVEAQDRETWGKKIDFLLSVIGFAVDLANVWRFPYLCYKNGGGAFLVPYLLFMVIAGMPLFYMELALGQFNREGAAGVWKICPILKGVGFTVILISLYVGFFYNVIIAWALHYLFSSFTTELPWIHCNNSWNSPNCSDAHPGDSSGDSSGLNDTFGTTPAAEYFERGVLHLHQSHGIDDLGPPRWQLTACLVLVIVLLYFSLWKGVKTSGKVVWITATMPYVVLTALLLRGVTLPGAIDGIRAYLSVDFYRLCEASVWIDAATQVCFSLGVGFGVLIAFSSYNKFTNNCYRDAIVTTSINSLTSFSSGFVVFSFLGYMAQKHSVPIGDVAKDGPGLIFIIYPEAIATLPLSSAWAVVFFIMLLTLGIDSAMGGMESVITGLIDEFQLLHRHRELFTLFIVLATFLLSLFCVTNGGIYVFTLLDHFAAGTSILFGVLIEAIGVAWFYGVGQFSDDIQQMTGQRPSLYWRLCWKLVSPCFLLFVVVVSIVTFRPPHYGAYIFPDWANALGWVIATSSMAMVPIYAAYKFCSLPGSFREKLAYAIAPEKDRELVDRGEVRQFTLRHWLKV
HCT116 bCat-KO: primary screen for growth suppressors in beta-catenin knockout HCT116 cells (colon tumor, human); HCT116 beta-catenin knockout viability, CellTiter-Glo, 60 h; active compounds read low; viability, % at 10 µM; 140,000 compounds, 1.5% hits;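 active means viability at or under a set limit, the compound median less 4 SD, cut at about 6% in these data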;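 further: 0% = Hyamine 1622 control at 20 µM and 100% = untreated cell control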
WT yeast gro inh: growth inhibition of WT strain, primary screen, mitochondrial fusion inhibitor project, WT and mutant strains, chemical genetic; mitochondrial fusion phenotypic screen; inhibition, % at 10 µM; AID 1362, 2008; 190,000 compounds, 2.1% hits; in the data active means inhibition above about 58%; tested in S. cerevisiae
HCT116 PTEN-null: growth suppression of PTEN-null HCT116, primary screen, cell-based, CellTiter-Glo; HCT116 PTEN-null viability, 60 h; active compounds read low; AID 827, 2007; viability, % at 10 µM; 140,000 compounds, 1.2% hits;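 active means viability at or below a set limit, 4 SD under the median of all tested compounds, cut at about 3.7% in these data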;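 further: PTEN knockout HCT116 line with beta catenin targeted HCT116 as companion control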
* = called active by the depositor; . = no result given.

SMILES | DAT uptake mod | HCT116 bCat-KO | WT yeast gro inh | HCT116 PTEN-null
Cc1cccc(-n2c(CCc3ccccc3)nnc2SCC(=O)c2ccccc2)c1 | . | 85 | 68* | 83
O=C(Nc1ccc(Cl)c(Cl)c1)OCc1cccnc1 | -1.8 | 92 | 79* | 87
CC(C)C1OC(c2cccc(NC(=O)c3cccs3)c2)OCC1(C)C (centres undefined) | . | . | 69* | .
CCOc1ccc(C(C(=O)NC2CCCCC2)N(C(=O)c2ccco2)c2ccc(-n3cnnn3)c(C)c2)cc1 (centres undefined) | 0.19 | 97 | -4 | 97
COC(=O)C1=C(C(=O)OC)[C@@H]2N(Cc3ccccc3)c3ccccc3[C@@]23C[C@@H](C(=O)OC)N(C(=O)C2CCC2)C3=N1 | -0.34 | . | . | .
CCNC(=O)CC1C(=O)N(c2ccc(C)cc2)C(=O)N1CCc1sccc1C (centres undefined) | . | . | -10 | .
COc1ccccc1NC(=S)N(CCc1nc2cc(C)c(C)cc2[nH]1)Cc1cccnc1 | 1.7 | 84 | 8 | 83
C(=N/Nc1nc(-c2ccccc2)cc(-c2ccccc2)n1)/c1cccnc1 | . | 34 | 68* | 29
O=C(COC(=O)c1cccnc1Nc1cccc(C(F)(F)F)c1)NCCN1C(=O)CSC1=O | 3.5* | 92 | 10 | 87
Nc1c(-c2ccccc2)cnn1-c1cccc([N+](=O)[O-])c1 | -0.022 | 109 | -14 | 95
O=C(O)Cn1c(CC(=O)N2CCCC2)nc2ccccc21 | -0.58 | 96 | 63* | 97
N#C/C(=N\Nc1cccc(Cl)c1)C(=O)c1ccccc1 | 0.45 | 52 | 72* | 55
c1ccc(C2c3c(ccc4ccccc34)Oc3ncn4nc(-c5ccco5)nc4c32)cc1 (centres undefined) | . | 69 | 17 | 67
O=C(NNc1nc2c(F)cc(F)cc2s1)C1COc2ccccc2O1 (centres undefined) | . | . | -6 | .
CCOC(=O)c1c(C)[nH]c(C)c1C(=O)COC(=O)c1cc2ccccc2cc1O | . | 76 | 74* | 69
Cc1ccc(N=Nc2ccc(O)c3ncccc23)cc1 | . | 18 | 64* | 12
Cc1ccc(-c2nc(NC(=O)c3nn(C)cc3[N+](=O)[O-])sc2C)cc1 | 0.27 | 1.4* | 24 | 1.4*
CCCNC(=S)Nc1ccc2nc(-c3ccccn3)c(-c3ccccn3)nc2c1 | . | 96 | 72* | 89
CCn1c(O)c(C2=c3ccccc3=NC2=O)c2cc(Br)ccc21 | . | . | 72* | .
Cc1ccc(C(=O)Oc2ccc(Cl)c3cccnc23)cc1[N+](=O)[O-] | . | 4.5* | 25 | 10
CCCCCCCOC(=O)C[N+](C)(C)CCOC1CC2CCC1(C)C2(C)C (centres undefined) | . | 1.6* | 78* | 1.3*
COc1ccc(CNC(=O)C(c2ccc(C)o2)N(C(=O)c2csnn2)c2ccc(C(C)C)cc2)cc1 (centres undefined) | 1.1 | 25 | 2 | 19
COc1ccc(C(C#N)Nc2ccccc2)cc1 (centres undefined) | 4.6* | 96 | -6 | 94
CCOP(=O)(OCC)c1nc(-c2cccc3ccccc23)oc1NCCc1ccc(OC)cc1 | . | 86 | 70* | 83
O=C1CCN(C(=S)NCc2ccccc2)CC1 | . | . | -4 | .
SMILES | DAT uptake mod | HCT116 bCat-KO | WT yeast gro inh | HCT116 PTEN-null
Cn1cc(CN(CCCN2CCOCC2)C(=S)Nc2cccc(Cl)c2)c2ccccc21 | . | 20 | 30 | 16
Cc1sc(-n2c(C)cc(C=O)c2C)c(C(=O)O)c1C | -1.6 | 83 | 2 | 94
COc1cc2c(cc1NC(=O)Nc1ccc(C)cc1)oc1ccccc12 | 0.99 | 95 | 96* | 91
CCCCCc1ccc(OCCCC[n+]2ccccc2)c(CCCCC)c1 | . | . | 86* | .
CCn1c(C)cs/c1=N\C(=S)Nc1ccccc1C | . | 83 | 62* | 79
COc1ccc(C(C(=O)NC(C)(C)C)N(Cc2cccs2)C(=O)CCC(=O)Nc2cc(C)on2)cc1 (centres undefined) | 3* | 76 | -19 | 74
O=C(NCc1ccc2c(c1)OCO2)c1ccc(S(=O)(=O)N2CCOCC2)cc1 | . | . | 5 | .
COc1ccc(NC(=O)c2csc(Cc3ccc(Cl)cc3)n2)cc1 | . | . | 59* | .
CCc1oc2ccccc2c1C(=O)c1cc(Br)c(O)c(Br)c1 | 0.68 | 98 | 85* | 94
O=C(COc1ccc(/C=N/NC(=O)c2ccccc2O)cc1)Nc1ccccc1 | . | . | 2 | .
CCOC(=O)c1cnc(SC)nc1Nc1cccc(F)c1 | -1.7 | 57 | -5 | 67
O=C(N/N=C/c1ccc([N+](=O)[O-])o1)c1cc(-c2ccc(-c3ccccc3)cc2)nc2ccccc12 | . | . | 41 | .
Clc1ccc(-c2nnc(-c3ccco3)nc2N2CCCCC2)cc1 | . | 75 | 66* | 70
S=C(NCCSCc1c(Cl)cccc1Cl)Nc1ccccc1 | 1.6 | 62 | 82* | 63
O=c1c2sc3nc(N4CCOCC4)c4c(c3c2ncn1-c1ccccc1)CCCC4 | . | . | 23 | .
COc1cc(/C=C/C(=O)O)cc(S(=O)(=O)Nc2cccc(SC)c2)c1OC | . | 100 | -12 | 98
CCOc1ccc(CC(=O)NCC2(N3CCCCC3)CCCCC2)cc1 | . | . | -5 | .
COc1ccc(-n2nnnc2S(=O)(=O)CC(=O)N2CCCCC2)cc1 | -0.45 | 1.7* | -4 | 1.3*
CCOC(=O)c1c(NC(NC(=O)C(C)C)C(Cl)(Cl)Cl)sc2c1CCC2 (centres undefined) | . | 72 | 66* | 65
Cc1cccn2c(Nc3ccccc3)c(-c3ccccn3)nc12 | . | . | 75 | .
CCOC(=O)c1cccc(NC(=O)Cn2c(CC(=O)N3CCCC3)nc3ccccc32)c1 | 0.22 | 105 | 30 | 97
Cc1ccc2sc(N(CCCN(C)C)C(=O)c3nc4ccccc4s3)nc2c1C | . | . | 59* | .
NCCNc1ccc([N+](=O)[O-])c(Sc2nc3ccccc3[nH]2)c1 | . | 66 | -10 | 63
O=C(NC1CCCCC1)C(=S)NCc1ccccc1 | . | . | 22 | .
Cc1ccc(S(=O)(=O)n2ccc(=O)[nH]2)cc1 | 0.12 | . | -5 | .
SMILES | DAT uptake mod | HCT116 bCat-KO | WT yeast gro inh | HCT116 PTEN-null
Cc1ccc(S(=O)(=O)N2CCc3ccccc3C2CN2C(=O)c3ccccc3C2=O)cc1 (centres undefined) | -0.13 | 69 | -7 | 67
O=C(Cc1ccccc1)N/N=C/c1ccc([N+](=O)[O-])s1 | -0.55 | 1.4* | 21 | 1.0*
O=C(CSc1nc2sc3c(c2c(=O)n1-c1ccccc1)CCCC3)NCc1ccco1 | . | 62 | 9 | 62
CCc1nnc(NC(=O)CSc2ccc(-c3ccccc3OC)nn2)s1 | . | . | -37 | .
O=C(N1CCOCC1)N1CCN(CC(O)COc2ccc3ccccc3c2)CC1 (centres undefined) | -0.39 | 90 | 9 | 79
N#Cc1c(-c2ccccc2)ccnc1N1CCOCC1 | . | . | 5 | .
COc1cc(CN2C(=S)NC(C)(C)CC2(C)O)cc(OC)c1 (centres undefined) | . | 93 | 12 | 107

From PubChem BioAssay
